# Reference: ChEMBL document CHEMBL3433997, “St. Jude Leishmania screening dataset” (2016)
# Molecular target: Hexose transporter 1 (Plasmodium falciparum) (UniProt O97467)
# Assay: ST_JUDE_LEISH: Cytotoxicity at 2uM final concentration against transgenic Leishmania Mexicana promastigotes LmPfHT that are glucose transport deficient and complemented with the Plasmodium falciparum hexose transporter. Activity is measured by DNA content using SYBR green in vitro
# Assay type: functional
row,Compound,inhibition
1,O=C(Nc1ccc(Cl)cc1)Nc1cccc(-c2cccc(-c3nc4ccccc4[nH]3)c2)c1,0.33%
2,COc1cc(Cc2cnc(N)nc2N)c2c(c1OC)OC(C)C=C2 (stereo not given),2.39%
3,Fc1ccc2[nH]c(-c3ccc(-c4ccc(CN5CCN(CCN6CCOCC6)CC5)cc4)s3)nc2c1,2.96%
4,Cc1cc(-c2c[nH]c3ncc(-c4cccc5ncccc45)cc23)ccc1C(=O)O,0.55%
5,Cc1ccc(NC(=O)c2ccc3ncccc3c2)cc1OC1CCN(C(C)C)C1 (stereo not given),10.2%
6,Cc1cc(NCCC(=O)Nc2ccccc2)nc(NCCc2cccs2)n1,2.26%
7,O=C(Nc1ccc(Cn2ncc(N3CCCNCC3)c(Cl)c2=O)cc1)Nc1cccc(C(F)(F)F)c1,1.58%
8,Clc1ccc(CNc2nc(NCCc3c[nH]cn3)nc(N3CCCC4CCCCC43)n2)cc1 (stereo not given),4.86%
9,CC(=O)Nc1nc(N)c2c(ccc3c2ccn3CC(C)C)n1,-0.46%
10,Oc1ccc(Nc2nc(NCC3CCCO3)c3ccccc3n2)cc1 (stereo not given),6.25%
11,O=[N+]([O-])c1ccccc1C=NN=c1cc[nH]c2ccccc12,1.68%
12,COc1cccc(-c2cc(-c3ccc(NC(=O)c4ccccc4)cc3)c3c(N)ncnc3n2)c1,0.31%
13,CN1CCC(Oc2cc(NC(=O)Nc3ccc(-c4ccncc4)c(C(F)(F)F)c3)ccc2Cl)CC1,10.6%
14,CS(=O)(=O)c1ccccc1CNC(=O)c1ccc(-c2ccc(-c3nc4cc(C(F)(F)F)ccc4[nH]3)s2)cc1,2.99%
15,O=C(C=Cc1ccc(Cl)c(Cl)c1)NC1CCN(CCc2ccccc2)CC1,1.06%
16,COc1ccc2ncc(F)c(CCN3CCC4(CC3)COC(c3cc5c(cn3)OCCO5)=N4)c2n1,7.42%
17,Nc1c2ccccc2nc2ccc(Cl)cc12,16.4%
18,COc1ccc(C2N=C(N)N=C(N)N2c2ccc(Cl)cc2)cc1OC (stereo not given),2.52%
19,CS(=O)(=O)c1ccc(CCNCc2ccc(-c3ccc(CN(C(=O)c4ccco4)C4CCN(Cc5ccccc5)CC4)cc3)nc2)cc1,0.67%
20,Cc1ccc(NC(=O)c2c(C)noc2-c2snnc2C)cc1,4.05%

row,Compound,inhibition
1,Cc1c(CCc2cccc(F)c2F)[nH]c2ccccc2c1=O,5.03%
2,O=C(NCc1ccc(C(F)(F)F)cc1)c1cccc(-c2nnc(-c3cccc(-c4cncnc4)c3)o2)c1,4.62%
3,Cc1ccc(C(=O)Nc2cccc(CN3CCCN(Cc4ccc(O)cc4)CC3)c2)cc1,0.24%
4,COCC(C)n1c(C)cc(C(=O)CSc2nnc(Nc3ccccc3)s2)c1C (stereo not given),1.49%
5,Cc1ccccc1C1CCN(C2CCC(NC(=O)/C=C/c3cccc(C(F)(F)F)c3)CC2)CC1 (stereo not given),0.37%
6,CN(C)CCOc1cc(NC(=O)c2ccc(-c3ccc(Cl)cc3Cl)cc2)ccc1-c1ccccc1,0.95%
7,Cc1cc(I)ccc1Nc1nc2nonc2nc1Nc1ccc(I)cc1C,9.02%
8,CCCCn1c(C(C)Oc2ccc(Cl)cc2Cl)nc2cc(S(N)(=O)=O)ccc21 (stereo not given),-1.81%
9,CC1(C)NC(N)=NC(=N)N1OCCCNC(=O)c1ccc([N+](=O)[O-])cc1,3.33%
10,CCc1cc2c3c(N)nc(N)nc3ccc2n1C(CC)CC,72.7%
11,N#Cc1ccc2[nH]cc(-c3cn4cc(SC5CCCC5)ccc4n3)c2c1,1.11%
12,COc1cc(Cc2cnc(N)nc2N)cc(OCc2cccc(C(=O)O)c2)c1OC,-2%
13,Cc1cc(C)cc(N2C(N)=NC(N)=NC2(C)C)c1,5.93%
14,Cc1ncsc1CCN1C(=O)CC2(C1=O)C(=O)N(Cc1ccccc1)c1ccc(Cl)cc12 (stereo not given),2.58%
15,CN(C)CCCn1c(C(=O)OC(c2ccccc2)c2ccccc2)cc2cc(OCc3ccccc3)ccc21,0.08%
16,CC(C(=O)N1CCCC1)N1CCN(S(=O)(=O)c2ccc(C(C)(C)C)cc2)CC1 (stereo not given),0.46%
17,CC(Cc1ccc(CN(CC(N)=O)Cc2ccc(CC(C)NCCc3cccc(Cl)c3)cc2)cc1)NCCc1cccc(Cl)c1 (stereo not given),-0.2%
18,Cc1cc(NC(=O)c2coc3cc(F)c(N4CC(C)N(C)C(C)C4)cc23)cnc1-c1ccc(C#N)cc1 (stereo not given),-1%
19,COc1ccccc1/C=C/C(=O)N(C)C1CCN(CCCCCNC(=O)/C=C/c2ccc(Cl)c(Cl)c2)CC1,2.77%
20,Cc1ccccc1-c1cc(=O)c2cc(NC(=O)c3cccs3)ccc2o1,1.54%
